# High-throughput results: PubChem BioAssay, National Center for Advancing Translational Sciences (NCATS)
# The list is not random: actives were taken first. Their share in the collection is about 2.6%.
# KCNH2 3.1 block – KCNH2 3.1 (human) potassium channel inhibition. activity change, % (tested at about 1.8 µM). 340,000 tested, 0.95% active. U2OS KCNH2 3.1, thallium flux FluxOr; stronger effect = lower value;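 active = maximum activity change below -70%; inconclusive = maximum activity change from -70% to -50%; inactive = maximum activity change above -50%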;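 also: thallium influx rate constant from kinetic fluorescence after stimulation buffer; % is scaled to controls: 0 for no effect and ±100 for the full control effect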
#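 Channel expression came from 3.1 mutant virus (1.77 x 10^8 /mL) applied to suspended U2OS cells for 4 h. Flux was tracked with FluxOr dye plus Red40 quencher, and kinetic rate constants normalized to controls.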
# KCNH2 WT inh – blocks the wildtype human KCNH2 potassium channel. Q12809. U2OS, BacMam KCNH2, thallium flux FluxOr; stronger effect = lower value. activity change, % at 1.84 µM. 340,000 tested, 0.37% active. AID 720551;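 active = maximum activity change below -70%; inconclusive = maximum activity change between -70% and -50%; inactive = maximum activity change above -50%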; also: % is scaled to controls: 0 for no effect and ±100 for the full control effect
#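 U2OS cells transduced with wild-type KCNH2 virus are loaded with FluxOr dye for 45 min, and thallium flux is measured in kinetic reads before and after stimulation buffer. Rate constants are normalized to DMSO controls.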
# TRPV1 PAM – human TRPV1 potentiation | Q8NER1 | TRPV1-expressing cells, Fluo-8 calcium influx, capsaicin EC20 potentiation | potentiation, % at 8.33 µM | 320,000 tested, 0.02% active; in the data active = potentiation above about 80%; inconclusive = between about 30% and that limit; also: 0% is about no effect
#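 TRPV1-expressing cells were cultured overnight at 35.5C and loaded with Fluo-8 calcium dye for 40 to 90 min at room temperature. After a 10 s baseline, compound was added and calcium influx was read kinetically for 3 min (ex 480/em 520 nm).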
# TRPV1 agonist – agonists of human vanilloid receptor 1 (TRPV1). Q8NER1. TRPV1-expressing cells, Fluo-8 calcium influx, agonist mode. activation, % at 8.33 µM. 320,000 tested, 0.19% active. AID 540275; in the data active = activation above about 80%; inconclusive = between about 30% and that limit; also: 0% is about no effect
#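 Cells expressing TRPV1 were dye-loaded with Fluo-8 and read kinetically: 10 s baseline, 3 min after compound (agonist portion), then 2 min after EC20 capsaicin (allosteric enhancer portion). Calcium-bound dye fluorescence at 480/520 nm.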
# ClpP mod – qHTS Assay for Activators of ClpP | ATP-dependent Clp protease proteolytic subunit (Bacillus subtilis (strain 168)), P80244 | purified B. subtilis ClpP, FRET peptide cleavage, 20 min | Potency, µM (highest dose often 57.5 µM), for inactives: top-dose activity change, negative = active | 340,000 tested, 1.9% active; active = well fitted falling curve with a large enough effect; inconclusive = small, poorly fitted or top-dose-only effect; inactive = no such curve, though single readings can be large or run the other way; also: potency is read from the fitted curve at half-maximal effect; the source files actives as falling curves though it sought activators and does not explain the sign; nearly all actives have a fitted effect of over 65% in size
#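 ClpP 10 microg/mL final, pH 8 Tris/KCl buffer with BSA, glycerol, Tween-20; compound pinned in; FRET-FV substrate; RT 20 min; Ex320/Em430; ΔFRET vs ADEP 5.8 microM, DMSO, no enzyme.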
# p53 reactivator – restores transcriptional activity of mutant p53. H1299 p53-A138V BP100-luciferase reporter, luminescence, 24 h. Potency, µM (doses to about 92.2 µM), for inactives: at the top dose activity change, positive = activation, actives largely listed as activators. 320,000 tested, 0.063% active. AID 504706; active = well fitted activation curve with a large enough effect; inconclusive = small, poorly fitted or top-dose-only effect; inactive = no such curve, though single readings can be large or run the other way; also: potency is read from the fitted curve at half-maximal effect; % of control where 0% means no effect; nearly all actives have a fitted effect of over 45% in size
#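 H1299 (p53-null), stable ts p53-A138V + BP100-Luc; 1000 cells/well, Opti-MEM/10% FBS; cpd 4 pt, 1:5; 24 h, 37 deg C, 5% CO2; detection reagent 10 min RT; luminescence.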
# * marks the source's active call; other numbers are inactive results; ? = inconclusive; . = no result shown.
SMILES,KCNH2 3.1 block,KCNH2 WT inh,TRPV1 PAM,TRPV1 agonist,ClpP mod,p53 reactivator
CCOc1nc(Nc2ccc(OC)c(Cl)c2)nc(N2CCN(c3ccc(OC)cc3)CC2)n1,-109.0*,3.1,-2.3,2.3,-6.0%,-8.4%
COc1ccc(/C=N/NC(=O)c2ccoc2C)cc1CN1CCN(c2ccc(F)cc2)CC1,-110.2*,-48.6,10.0,-4.5,0.0%,-0.9%
CC(C)c1ccc(/C=C/C(=O)N2CCOCC2)cc1,1.7,-7.1,7.7,93.9*,2.1%,.
CC1(C)CC(=O)C2=C(C1)Nc1cc3c(cc1C2c1ccc2c(c1)OCO2)OCO3 (configuration not stated),4.7,0.6,-19.8,?,3.9%,14.4%
COc1ccccc1CNC(=O)C1CCN(S(=O)(=O)Cc2ccccc2)CC1,.,.,.,.,1.2%,.
CC1(C)Cc2c(C#N)c(N3CCN(C(=O)c4ccco4)CC3)nc(-c3ccco3)c2CS1,-4.4,13.5,10.5,-2.3,?,-8.2%
CCn1c(CN2CCN(Cc3ccc(C)cc3)C(CCO)C2)nc2ccccc21 (configuration not stated),-98.3*,-24.9,-1.2,5.1,.,-2.5%
CN(C)c1ccc(/C=C/c2ccnc3ccccc23)cc1O,.,.,.,.,1.8%,.
COc1ccccc1CNc1nc(-c2ccco2)nn1S(=O)(=O)c1ccc(C)cc1,.,.,.,.,-0.7%,.
CCOC(=O)c1[nH]c2ccccc2c1NC(=O)NC(C)C,1.6,5.4,-25.1,8.0,.,-1.8%
CC(C)(CN=C1NS(=O)(=O)c2ccccc21)CNC(=O)c1ccccc1,-2.9,-94.5*,3.3,2.9,0.6%,-17.3%
COc1ccc(CC(=O)Nc2cccc(SC)c2)cc1OC,-5.9,-11.8,-8.1,101.3*,.,-2.7%
COc1ccc(C(=O)Nc2ccc(C3=NNC(=O)CC3C)cc2NC(=O)c2ccc(OC)cc2)cc1 (configuration not stated),-1.8,-4.5,-2.9,83.5*,.,-7.2%
COc1ccc(CCNC(=O)c2cc3c(=O)oc4ccc(C)cc4c3s2)cc1OC,.,.,.,.,-13.6%,.
Cc1nc2ccccc2nc1-c1csc(-c2ccccc2)n1,.,.,.,.,-27.1%,.
CCOc1ccc(NC(=O)CN2CCN(Cc3ccccc3)S2(=O)=O)cc1,.,.,.,.,-3.0%,.
CCCN1CNc2c(c(=O)[nH]c(=S)n2CCc2ccc(Cl)c(Cl)c2)C1,.,.,.,.,2.9%,.
CC1(C)Cc2c(C#N)c(N3CCN(C(=O)c4ccco4)CC3)nc(Cc3ccccc3)c2CO1,-16.4,-2.6,-9.4,?,28.2µM*,-4.4%
COc1cc(Br)cc(CN2CCN(C/C=C/c3ccccc3)CC2)c1O,-71.4*,-23.6,-3.7,10.5,-0.4%,-4.5%
CCC(C)NC(=O)c1cn(-c2cccc(C)n2)cn1 (configuration not stated),2.0,1.6,-4.7,4.7,31.6µM*,14.1%
O=C(CCS(=O)(=O)c1cc(Br)cc2c1N(C(=O)C1CC1)CC2)NCc1ccc(Cl)cc1,.,.,.,.,-1.6%,.
O=C(Nc1ccc(OCC(=O)N2CCOCC2)cc1)Nc1cccc(Cl)c1,-82.2*,13.6,0.2,-0.2,11.2µM*,5.1%
COc1cccc(NC(=O)c2cc3ccccc3oc2=O)c1,-12.1,-75.8*,-8.2,0.2,0.9%,.
Cc1ccc(S(=O)(=O)NCC2CCC(C(=O)NCCCOC(C)C)CC2)cc1 (configuration not stated),.,.,-3.8,-1.1,0.6%,-0.6%
CC1=CC(C)(C)Nc2ccc(OC(=O)CN3C(=O)c4cccc5cccc(c45)C3=O)cc21,4.9,-1.2,21.9,-3.3,-9.1%,-12.2%
Cc1cc(C)nc(SCNC(=O)c2ccc(Cl)cc2)n1,-101.4*,-9.2,-18.6,12.6,-6.2%,2.6%
